According to PubChem BioAssay (NCATS):
Inconclusive results are not listed. Entries that show only a call come without a potency. Active and inactive are the calls of the source. Calls come from the whole dose curve; as a rule, active = well fitted cell-killing curve with a large enough effect; inconclusive = small, poorly fitted or top-dose-only effect, or effect the other way; inactive = no such curve, though single readings can be large or run the other way.

Experiment: Quantitative High-Throughput drug screen in 47 multiple myeloma cell lines against the NCATS MIPE library collection: KHM11_PLB cell viability assay (AID 1918962); note: nearly all actives have a fitted effect of over 35% in size
Conditions: KHM11 myeloma cell viability, CellTiter-Glo ATP luminescence, 48 h; series mostly up to 45.8 µM
Summary of the method: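 Viability readout: CellTiter-Glo luminescence following 5 min room-temperature incubation with reagent. Prior exposure: 48 h, 37C, humidified 5% CO2, 500 cells per well.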
Potency is the fitted concentration of half-maximal effect.

**Q.** Which Potency does the source give for `Cc1cnc(CNC(=O)c2c(=O)c3ccc(N4CCCN(C)CC4)nc3n3c2sc2ccccc23)cn1` here?
**A.** inactive

**Q.** For `CN1C(=O)C[C@H](C(=O)N[C@@H](Cc2cnc[nH]2)C(=O)N2CCC[C@@H]2C(N)=O)NC1=O`, which Potency is on record?
**A.** inactive

**Q.** With `CC1CNc2c(cccc2S(=O)(=O)N[C@@H](CCCN=C(N)N)C(=O)N2CC[C@@H](C)C[C@@H]2C(=O)O)C1` (stereo not given in full) as the compound, how does the Potency read?
**A.** inactive

**Q.** With `CNC(=O)[C@H](Cc1ccccc1)NC(=O)[C@H](CC(C)C)[C@H](CSc1cccs1)C(=O)NO` as the compound, how does the Potency read?
**A.** inactive

**Q.** With `CNC(=O)c1ccc2c(C(=Nc3cccc(CN(C)C)c3)c3ccccc3)c(O)[nH]c2c1` as the compound, how does the Potency read?
**A.** 1320 nM (active)

**Q.** For `CCOC(=O)c1c(CSc2ccccc2)n(C)c2cc(Br)c(O)c(CN(C)C)c12`, which Potency is on record?
**A.** inactive

**Q.** For `CCn1c(-c2nonc2N)nc2cncc(CNC3CCNCC3)c21`, which Potency is on record?
**A.** 2640 nM (active)

**Q.** With `COc1cc([C@@H]2c3cc4c(cc3[C@@H](O[C@@H]3O[C@@H]5CO[C@@H](C)O[C@@H]5[C@H](O)[C@@H]3O)[C@H]3COC(=O)[C@H]23)OCO4)cc(OC)c1O` as the compound, how does the Potency read?
**A.** inactive

**Q.** Which Potency does the source give for `O=C(Nc1ccc(OC(F)(F)F)cc1)c1sccc1NCc1ccnc2ccccc12` here?
**A.** inactive

**Q.** Which Potency does the source give for `COc1ccc2nc3cc(Cl)ccc3c(Nc3cc(CN4CCCC4)c(O)c(CN4CCCC4)c3)c2n1` here?
**A.** 20900 nM (active)
